# PubChem BioAssay (Tox21)
# “And” between values parts separate entries of the source, which are not always exact repeats. Equal values may be shown once. Records with an inconclusive call do not appear. Values without a mark were called inactive. The source made the active and inactive calls. Unless noted, the call rests on the fitted dose curve.
# Tested on: not listed separately
# Assay: p53 small molecule agonists, cell-based qHTS assay (AID 1963582; active means well fitted activation curve with a large enough effect in the signal ratio in the repeat runs, not every such curve was filed as active; the % refers to the signal ratio)
# Conditions: HCT-116 p53RE-bla reporter, beta-lactamase FRET ratio, 16 h; series mostly up to 66 µM; activation: at the top concentration
# Procedure, shortened: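 Quantitative HTS in p53RE-bla cells: after a 5 h settling period, compounds delivered in DMSO were left on cells for 16 h at 37 C, and reporter induction was measured as fluorescence following 2 h substrate loading.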
# On the % scale 0 is the no-effect control and ±100 the full control effect.
SMILES,activation,Potency
N#CCCO,3.71%,
C=CCSSCC=C,1.51%,
N#Cc1ccc(Cl)cc1,1.73%,
C=CCc1cc(OC)c2c(c1)OCO2,0.0392%,
c1ccc(-c2cccc(-c3ccccc3)c2)cc1,,inactive
c1ccc(NNc2ccccc2)cc1,,inactive
OCCSSCCO,0.0526%,
CCN,0.895%,
N#Cc1ccc(O)cc1,0.0448%,
NCCOS(=O)(=O)O,3.53%,
O=NN(c1ccccc1)c1ccccc1,,inactive
COC(=O)Nc1cccc(OC(=O)Nc2cccc(C)c2)c1,,inactive
CC(Br)C(=O)O (centres undefined),,inactive
O=S1OCC2C(CO1)C1(Cl)C(Cl)=C(Cl)C2(Cl)C1(Cl)Cl (centres undefined),,inactive
ClC(Cl)(Cl)Br,,inactive
CCN(CC)Cc1nccn1-c1ccc([N+](=O)[O-])cc1C(=O)c1ccccc1Cl,1.08% [at 30.3 µM],
Cl/C=C/CCl,-1.66%,

SMILES,activation,Potency
CCCCCCCCSC(=O)Oc1cc(Cl)nnc1-c1ccccc1,7.85%,
Cc1ccc(N)cc1N,,inactive
[O-][Cl+]O,-5.87%,
OCCOc1ccccc1,,inactive
CC(C)Nc1ccc(Nc2ccccc2)cc1,-6.71%,
O=C(CCN1CC1)OCC(CO)(COC(=O)CCN1CC1)COC(=O)CCN1CC1,5.1%,
CC(C)(C)C(O)(CCc1ccc(Cl)cc1)Cn1cncn1 (centres undefined),,inactive
CC1COC2(c3ccccc3Cl)c3cc(Cl)ccc3NC(=O)CN12 (centres undefined),-4.29% [at 30.3 µM],
N#CC(c1ccccc1)c1ccccc1,,inactive
O=C(Cl)OCCOCCOC(=O)Cl,-2.8%,
CN(C)CCC#N,,inactive
CCN(CCO)CCO,-0.636%,
O=C(NCO)NCO,-0.383%,
Nc1c(Br)cc([N+](=O)[O-])cc1[N+](=O)[O-],-1.96%,
Cc1cccc(N)c1N,,inactive
CC(C)C(=O)OCC(C)(C)C(OC(=O)C(C)C)C(C)C (centres undefined),,inactive

# Molecular target: 5-hydroxytryptamine receptor 2A (Homo sapiens) (UniProt P28223)
# Sequence (P28223 whole entry, looked up): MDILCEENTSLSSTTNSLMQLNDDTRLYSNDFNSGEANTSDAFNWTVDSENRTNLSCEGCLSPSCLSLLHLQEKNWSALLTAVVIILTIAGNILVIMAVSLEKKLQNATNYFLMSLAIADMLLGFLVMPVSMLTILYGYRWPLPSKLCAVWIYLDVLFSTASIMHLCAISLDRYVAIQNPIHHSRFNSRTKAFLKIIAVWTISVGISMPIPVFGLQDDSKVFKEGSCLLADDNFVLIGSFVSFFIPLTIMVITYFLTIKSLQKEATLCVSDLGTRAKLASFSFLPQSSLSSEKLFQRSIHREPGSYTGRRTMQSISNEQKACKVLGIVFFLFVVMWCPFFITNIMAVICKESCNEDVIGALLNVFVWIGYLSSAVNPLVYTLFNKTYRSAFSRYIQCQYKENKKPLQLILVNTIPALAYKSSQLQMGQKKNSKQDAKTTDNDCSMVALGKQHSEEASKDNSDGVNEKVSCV
# Assay: 5-hydroxytryptamine receptor 2A (HTR2A) small molecule antagonists, cell-based qHTS assay (AID 1963586); further: nearly all actives have a fitted effect of over 45% in size; further: potency means the concentration at half of the fitted maximal effect
# Conditions: HTR2A-CHO cells, DOI-induced calcium flux, fluorescence; series mostly up to 61.5 µM; activity, negative = inhibition: at the top concentration
# Procedure, shortened: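 Antagonist-mode intracellular calcium assay: DOI (4 nM) added after 5 min compound pre-incubation at room temperature to dye-loaded HTR2A-CHO cells. Fluorescence followed for 3 min, sampled every second.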
SMILES,"activity, negative = inhibition",Potency
N#CCCO,1.66%,
C=CCSSCC=C,-2.04%,
N#Cc1ccc(Cl)cc1,-4.16%,
C=CCc1cc(OC)c2c(c1)OCO2,-10.2%,
c1ccc(-c2cccc(-c3ccccc3)c2)cc1,,inactive
c1ccc(NNc2ccccc2)cc1,,inactive
CCCCCCCCCCn1cc[n+](C)c1,,inactive
OCCSSCCO,15.3%,
CCN,3.03%,
N#Cc1ccc(O)cc1,0.859%,
NCCOS(=O)(=O)O,13.1%,
O=NN(c1ccccc1)c1ccccc1,,inactive
COC(=O)Nc1cccc(OC(=O)Nc2cccc(C)c2)c1,,inactive
CC(Br)C(=O)O (centres undefined),,inactive
O=S1OCC2C(CO1)C1(Cl)C(Cl)=C(Cl)C2(Cl)C1(Cl)Cl (centres undefined),,inactive
ClC1=C(Cl)C2(Cl)C3C(Cl)C(Cl)CC3C1(Cl)C2(Cl)Cl (centres undefined),43.7%,
ClC(Cl)(Cl)Br,,inactive
CCN(CC)Cc1nccn1-c1ccc([N+](=O)[O-])cc1C(=O)c1ccccc1Cl,74.3% [at 28.5 µM],

SMILES,"activity, negative = inhibition",Potency
Cl/C=C/CCl,4.62%,
CCCCCCCCSC(=O)Oc1cc(Cl)nnc1-c1ccccc1,-15%,
Cc1ccc(N)cc1N,,inactive
[O-][Cl+]O,5.93%,
OCCOc1ccccc1,,inactive
CC(C)Nc1ccc(Nc2ccccc2)cc1,,11.8 µM (active) and 16.8 µM (active)
O=C(CCN1CC1)OCC(CO)(COC(=O)CCN1CC1)COC(=O)CCN1CC1,-20.6%,
CC1COC2(c3ccccc3Cl)c3cc(Cl)ccc3NC(=O)CN12 (centres undefined),25.7% [at 28.5 µM],
CC(C)(C)OOC(C)(C)CCC(C)(C)OOC(C)(C)C,21.9%,
N#CC(c1ccccc1)c1ccccc1,,inactive
O=C(Cl)OCCOCCOC(=O)Cl,-5.93%,
CCN(CC)C(=O)C(C)Oc1cccc2ccccc12 (centres undefined),,inactive
CN(C)CCC#N,,inactive
CCN(CCO)CCO,2.37%,
O=C(NCO)NCO,21.1%,
Nc1c(Br)cc([N+](=O)[O-])cc1[N+](=O)[O-],-12.3%,
Cc1cccc(N)c1N,,inactive
CC(C)C(=O)OCC(C)(C)C(OC(=O)C(C)C)C(C)C (centres undefined),,inactive
